Test results reported in PubChem BioAssay AID1159580 (chemical genetic matrix, 2015).
“And” between values parts separate entries of the source, which are not always exact repeats. Identical values can stand only once. Screen size: about 5,500 compounds; about 2,000 (36%) were called active. Roughly 18% stayed inconclusive and do not appear here. No stated cut-off is given here; in the data, active means normalized growth mostly below about 0.91 (no sharp cut-off); inconclusive means no clear call, values can overlap the other calls; inactive means mostly above about 0.92. The list shows a part of the results.

Assay: chemical genetic growth profiling, strain panel (AID 1159580);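 further: tested at 20 µM; growth read once vehicle control cultures reached saturation at 30 °C; 1 = growth at the plate median or of vehicle wells; lower values mean less growth of the strain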
Conditions: growth OD

Measured: normalized growth

CCc1cccc2c3c([nH]c12)C(CC)(CC(=O)O)OCC3 (stereo not given)
inactive: S. cerevisiae deletion strains, locus YKL009W, strain mrt4, hits give low values 0.965 | S. cerevisiae deletion strains, locus YKL068W, hits give low values 1 | S. cerevisiae deletion strains, locus YKL085W, strain MDH1 (second series), hits give low values 0.992 | S. cerevisiae deletion strains, locus YKL085W, strain MDH1, hits give low values 0.992 | S. cerevisiae deletion strains, locus YKL160W, strain elf1, hits give low values 0.975 | S. cerevisiae deletion strains, locus YKL190W, strain CNB1, hits give low values 1 | S. cerevisiae deletion strains, locus YKR001C, strain vps1, hits give low values 0.98 | S. cerevisiae deletion strains, locus YKR026C, strain gcn3, hits give low values 0.987 | S. cerevisiae deletion strains, locus YKR091W, strain srl3, hits give low values 0.978 | S. cerevisiae deletion strains, locus YLL001W, strain dnm1, hits give low values 0.961 | S. cerevisiae deletion strains, locus YLL026W, hits give low values 0.99 | S. cerevisiae deletion strains, locus YLL041C, strain sdh2, hits give low values 0.976 | S. cerevisiae deletion strains, locus YLR027C, strain aat2, hits give low values 0.987 | S. cerevisiae deletion strains, locus YLR039C, strain RIC1, hits give low values 0.989 | S. cerevisiae deletion strains, locus YLR058C, strain SHM2, hits give low values 1.01 | S. cerevisiae deletion strains, locus YLR102C, strain apc9, hits give low values 1 | S. cerevisiae deletion strains, locus YLR113W, strain HOG1, hits give low values 0.938 | S. cerevisiae deletion strains, locus YLR221C, strain rsa3, hits give low values 0.993 | S. cerevisiae deletion strains, locus YLR258W, strain gsy2, hits give low values 0.994 | S. cerevisiae deletion strains, locus YLR262C, strain YPT6 (second series), hits give low values 0.93 | S. cerevisiae deletion strains, locus YLR262C, strain YPT6, hits give low values 0.978 | S. cerevisiae deletion strains, locus YLR268W, strain sec22, hits give low values 1.05 | S. cerevisiae deletion strains, locus YLR320W, strain mms22, hits give low values 1.01 | S. cerevisiae deletion strains, locus YLR330W, strain CHS5, hits give low values 1.01 | S. cerevisiae deletion strains, locus YLR342W, strain FKS1 (second series), hits give low values 1.03 | S. cerevisiae deletion strains, locus YLR342W, strain FKS1, hits give low values 0.985 | S. cerevisiae deletion strains, locus YLR357W, strain rsc2, hits give low values 0.918 | S. cerevisiae deletion strains, locus YLR370C, strain arc18, hits give low values 0.973 | S. cerevisiae deletion strains, locus YLR371W, strain rom2, hits give low values 0.987 | S. cerevisiae deletion strains, locus YLR384C, strain iki3, hits give low values 0.967 | S. cerevisiae deletion strains, locus YLR418C, strain cdc73, hits give low values 0.995 | S. cerevisiae deletion strains, locus YML016C, strain PPZ1, hits give low values 1 | S. cerevisiae deletion strains, locus YML032C, strain rad52, hits give low values 1.01 | S. cerevisiae deletion strains, locus YML120C, strain ndi1, hits give low values 0.977 | S. cerevisiae deletion strains, locus YML124C, strain tub3, hits give low values 1 | S. cerevisiae deletion strains, locus YMR058W, strain fet3, hits give low values 0.993 | S. cerevisiae deletion strains, locus YMR078C, strain ctf18, hits give low values 1 | S. cerevisiae deletion strains, locus YMR125W, strain sto1, hits give low values 0.924 | S. cerevisiae deletion strains, locus YMR129W, hits give low values 0.972 | S. cerevisiae deletion strains, locus YMR205C, strain PFK2, hits give low values 0.98 | S. cerevisiae deletion strains, locus YMR223W, strain ubp8, hits give low values 0.99 | S. cerevisiae deletion strains, locus YMR231W, strain pep5, hits give low values 0.967 | S. cerevisiae deletion strains, locus YMR263W, strain SAP30, hits give low values 1.01 and 1 | S. cerevisiae deletion strains, locus YMR307W, strain GAS1, hits give low values 0.923 and 1.01 | S. cerevisiae deletion strains, locus YNL067W, strain RPL9B, hits give low values 1.02 | S. cerevisiae deletion strains, locus YNL071W, strain lat1, hits give low values 0.988 | S. cerevisiae deletion strains, locus YNL128W, strain TEP1, hits give low values 1.01 | S. cerevisiae deletion strains, locus YNL153C, strain GIM3, hits give low values 1.02 | S. cerevisiae deletion strains, locus YNL175C, strain NOP13, hits give low values 0.994 | S. cerevisiae deletion strains, locus YNL183C, strain NPR1, hits give low values 0.93 | S. cerevisiae deletion strains, locus YNL197C, strain WHI3, hits give low values 0.954 | S. cerevisiae deletion strains, locus YNL209W, strain ssb2, hits give low values 0.972 | S. cerevisiae deletion strains, locus YNL224C, strain SQS1, hits give low values 0.987 | S. cerevisiae deletion strains, locus YNL233W, strain BNI4, hits give low values 1.01 | S. cerevisiae deletion strains, locus YNL248C, strain rpa49, hits give low values 0.981 | S. cerevisiae deletion strains, locus YNL250W, strain rad50, hits give low values 0.992 | S. cerevisiae deletion strains, locus YNL271C, strain bni1, hits give low values 1.01 | S. cerevisiae deletion strains, locus YNL298W, strain CLA4, hits give low values 0.984 | S. cerevisiae deletion strains, locus YNL307C, strain MCK1, hits give low values 1 | S. cerevisiae deletion strains, locus YNL322C, strain KRE1 (second series), hits give low values 0.965 | S. cerevisiae deletion strains, locus YNL322C, strain KRE1, hits give low values 1 | S. cerevisiae deletion strains, locus YNR049C, strain mso1, hits give low values 0.963 | S. cerevisiae deletion strains, locus YNR052C, strain pop2, hits give low values 1.01 | S. cerevisiae deletion strains, locus YOL006C, strain TOP1, hits give low values 1.08 | S. cerevisiae deletion strains, locus YOL012C, strain htz1 0.943 | S. cerevisiae deletion strains, locus YOL147C, strain pex11, hits give low values 1 | S. cerevisiae deletion strains, locus YOR001W, strain rrp6, hits give low values 0.949 | S. cerevisiae deletion strains, locus YOR061W, strain CKA2, hits give low values 1.01 | S. cerevisiae deletion strains, locus YOR069W, strain VPS5, hits give low values 1 | S. cerevisiae deletion strains, locus YOR070C, strain gyp1, hits give low values 0.981 | S. cerevisiae deletion strains, locus YOR080W, strain dia2, hits give low values 0.972 | S. cerevisiae deletion strains, locus YOR083W, strain WHI5 (second series), hits give low values 0.978 | S. cerevisiae deletion strains, locus YOR083W, strain WHI5, hits give low values 0.987 | S. cerevisiae deletion strains, locus YOR106W, strain vam3, hits give low values 0.969 | S. cerevisiae deletion strains, locus YOR136W, strain idh2, hits give low values 0.998 | S. cerevisiae deletion strains, locus YOR144C, strain elg1, hits give low values 1 | S. cerevisiae deletion strains, locus YOR184W, strain ser1, hits give low values 1.01 | S. cerevisiae deletion strains, locus YOR231W, strain MKK1, hits give low values 0.986 | S. cerevisiae deletion strains, locus YOR265W, strain rbl2, hits give low values 1 | S. cerevisiae deletion strains, locus YOR270C, strain vph1, hits give low values 0.969 | S. cerevisiae deletion strains, locus YOR290C, strain snf2, hits give low values 1 | S. cerevisiae deletion strains, locus YOR316C, strain cot1, hits give low values 1 | S. cerevisiae deletion strains, locus YPL051W, strain arl3, hits give low values 0.994 | S. cerevisiae deletion strains, locus YPL055C, strain LGE1, hits give low values 0.989 | S. cerevisiae deletion strains, locus YPL078C, strain atp4, hits give low values 0.963 | S. cerevisiae deletion strains, locus YPL106C, strain sse1, hits give low values 1.03 | S. cerevisiae deletion strains, locus YPL240C, strain hsp82, hits give low values 0.976 | S. cerevisiae deletion strains, locus YPL241C, strain CIN2, hits give low values 1.01 | S. cerevisiae deletion strains, locus YPL256C, strain CLN2, hits give low values 0.981 | S. cerevisiae deletion strains, locus YPR119W, strain clb2, hits give low values 1.01 | S. cerevisiae deletion strains, locus YPR141C, strain kar3, hits give low values 1 | S. cerevisiae deletion strains, locus YPR163C, strain tif3, hits give low values 1.01 | S. cerevisiae deletion strains, locus YPR167C, strain met16, hits give low values 1.01 | S. cerevisiae deletion strains, strain wtn01, hits give low values 0.994 | S. cerevisiae strains, strain wild type, hits give low values 0.999
